In PubChem BioAssay (Tox21):
Records with an inconclusive call do not appear. The source made the active and inactive calls. Unless noted, calls follow the shape of the dose curve; as a rule, active = well fitted curve in the direction sought with a large enough effect in the repeat runs; inconclusive = weak or mixed curves; inactive = no such curve, though single readings can be large; an effect the other way counts as inactive or inconclusive.

What was measured:
[1] = target: Estrogen receptor beta (Homo sapiens) (UniProt Q92731); test: qHTS assay to identify small molecule agonists of the estrogen receptor beta (ER-beta) signaling pathway (AID 1259377; active = well fitted activation curve with a large enough effect in the signal ratio in the repeat runs, not every such curve was filed as active; the % refers to the signal ratio)
How it was run: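 In HEK293T cells bearing a UAS-beta-lactamase reporter under ER-beta control, DMSO-delivered compounds were incubated for 16 hr at 37C. Activity was detected as fluorescence 2 hours after LiveBLAzer B/G FRET substrate addition.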

[2] = target: Estrogen receptor beta (Homo sapiens) (UniProt Q92731); test: qHTS assay to identify small molecule antagonists of the estrogen receptor beta (ER-beta) signaling pathway (AID 1259378; active = well fitted inhibition curve with a large enough effect in the signal ratio in the repeat runs, not every such curve was filed as active; the % refers to the signal ratio)
How it was run: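 ER-beta-UAS-bla HEK293T (GripTite) cells in 2% charcoal-stripped FBS medium were preincubated 6 hr at 37C, dosed with compound, then stimulated with 1 nM E2 (final) for 16 hr; beta-lactamase reporter read by B/G FRET fluorescence after 2 hr substrate loading.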

[3] = qHTS assay to identify small molecule agonists of the androgen receptor (AR) signaling pathway in the presence of an antagonist - cell viability counter screen (AID 1259379);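 also: MDA-kb2 human breast cancer cells carrying an MMTV luciferase reporter; series mostly up to about 92 µM; nearly all actives have a fitted effect of over 25% in size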
How it was run: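 A CellTiter-Fluor read-out measured viability of MDA-kb2 reporter cells (MMTV promoter with AR and GR response elements). Treatment: nilutamide 3.0uM final with compounds at 15 concentrations, 16 hr, 37C, 0% CO2.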

[4] = qHTS assay to identify small molecule agonists of the estrogen receptor beta (ER-beta) signaling pathway - cell viability counter screen (AID 1259380); also: nearly all actives have a fitted effect of over 30% in size
How it was run: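 Cells used were ER-beta-UAS-bla HEK293T in medium with 2% charcoal-stripped FBS. They were treated for 16 hr at 37C. Viability came from CellTiter-Glo luminescence.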

[5] = qHTS assay to identify small molecule antagonists of the estrogen receptor beta (ER-beta) signaling pathway - cell viability counter screen (AID 1259382); also: series mostly up to about 92 µM; nearly all actives have a fitted effect of over 55% in size
How it was run: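 Agonist-stimulated (1nM E2) ER-beta-UAS-bla HEK293T cells are incubated with library compounds for 16 hr at 37C. Cell viability is then assessed in the reporter-assay wells by adding CellTiter-Glo and reading luminescence after 30 min.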

[6] = target: Estrogen receptor (Homo sapiens) (UniProt P03372); test: qHTS assay to identify small molecule agonists of the estrogen receptor alpha (ER-alpha) signaling pathway in the presence of an antagonist (AID 1259383; calls by dose curve; also: top concentration of the series differs between compounds; nearly all actives have a fitted effect of over 15% in size)
How it was run: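 Using VM7Luc4E2 cells seeded 24hr before treatment, antagonist ICI-182,780 (10.0nM final) was added, followed by compounds at 15 concentrations. Plates incubated 22hr; ONE-Glo luminescence quantified reporter activity.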

[7] = qHTS assay to identify small molecule agonists of the estrogen receptor alpha (ER-alpha) signaling pathway in the presence of an antagonist - cell viability counter screen (AID 1259386);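 also: series mostly up to about 92 µM; cells exposed to compounds for 22 h at 37 °C before the viability read; nearly all actives have a fitted effect of over 30% in size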
How it was run: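 ICI-182,780 at 10.0nM final accompanies the compound titration (15 concentrations, 22hr, 37C) on VM7Luc4E2 cells. The CellTiter-Fluor fluorescence readout runs in the same wells as the luciferase assay.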

[8] = target: Thyrotropin receptor (Homo sapiens) (UniProt P16473); test: qHTS assay to identify small molecule antagonists of the thyroid stimulating hormone receptor (TSHR) signaling pathway (AID 1259385; calls by dose curve; also: nearly all actives have a fitted effect of over 20% in size)
How it was run: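 TSHR-HEK293 cells were plated and held 18 h at 37C/5% CO2, then given compound plus Ro20-1724 and stimulated with TSH at 1.5 ng/mL final. After 30 min at room temperature, cAMP was detected with cAMP-d2/anti-cAMP-cryptate (1 h) by fluorescence.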

[9] = qHTS assay to identify small molecule agonists or antagonists of the thyroid stimulating hormone receptor (TSHR) signaling pathway - wild type cell line counter screen (AID 1259384; calls by dose curve)
How it was run: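 Wild-type HEK293 cells were plated 18 h at 37 C/5% CO2, pin-dosed with compound plus Ro20-1724 medium, held 30 min at room temperature, then given cAMP-d2 and anti-cAMP-cryptate; fluorescence was read after 1 h. Fifteen concentrations, triplicate.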

[10] = target: Androgen receptor (Homo sapiens) (UniProt P10275); test: qHTS assay to identify small molecule agonists of the androgen receptor (AR) signaling pathway in the presence of an antagonist (AID 1259381; calls by dose curve; also: nearly all actives have a fitted effect of over 15% in size)
How it was run: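 Using human MDA-kb2 cells with an MMTV promoter–luciferase construct (AR and GR response elements), agonist activity is scored under 3.0uM nilutamide (final) co-treatment; 16hr incubation, 37C, luminescence readout via ONE-Glo.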

Measured: Potency

Sequence of Estrogen receptor (Homo sapiens) (P03372 whole entry, looked up): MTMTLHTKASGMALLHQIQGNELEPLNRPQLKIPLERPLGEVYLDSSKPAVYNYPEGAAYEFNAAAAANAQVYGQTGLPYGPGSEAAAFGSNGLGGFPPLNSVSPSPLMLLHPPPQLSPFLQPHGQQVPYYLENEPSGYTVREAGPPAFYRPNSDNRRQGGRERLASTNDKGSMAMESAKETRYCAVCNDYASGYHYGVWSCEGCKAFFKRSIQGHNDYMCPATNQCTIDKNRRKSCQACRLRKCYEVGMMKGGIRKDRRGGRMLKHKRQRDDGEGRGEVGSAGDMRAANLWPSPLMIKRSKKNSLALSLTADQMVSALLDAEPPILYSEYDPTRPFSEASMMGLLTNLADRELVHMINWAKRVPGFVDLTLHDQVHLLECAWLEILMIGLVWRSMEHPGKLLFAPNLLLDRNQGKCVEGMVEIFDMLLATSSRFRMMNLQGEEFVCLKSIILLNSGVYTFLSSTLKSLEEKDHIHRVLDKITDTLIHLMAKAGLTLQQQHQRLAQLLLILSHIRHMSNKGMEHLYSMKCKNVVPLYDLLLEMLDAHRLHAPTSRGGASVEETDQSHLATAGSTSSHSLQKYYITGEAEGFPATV
Sequence of Androgen receptor (Homo sapiens) (P10275 whole entry, looked up): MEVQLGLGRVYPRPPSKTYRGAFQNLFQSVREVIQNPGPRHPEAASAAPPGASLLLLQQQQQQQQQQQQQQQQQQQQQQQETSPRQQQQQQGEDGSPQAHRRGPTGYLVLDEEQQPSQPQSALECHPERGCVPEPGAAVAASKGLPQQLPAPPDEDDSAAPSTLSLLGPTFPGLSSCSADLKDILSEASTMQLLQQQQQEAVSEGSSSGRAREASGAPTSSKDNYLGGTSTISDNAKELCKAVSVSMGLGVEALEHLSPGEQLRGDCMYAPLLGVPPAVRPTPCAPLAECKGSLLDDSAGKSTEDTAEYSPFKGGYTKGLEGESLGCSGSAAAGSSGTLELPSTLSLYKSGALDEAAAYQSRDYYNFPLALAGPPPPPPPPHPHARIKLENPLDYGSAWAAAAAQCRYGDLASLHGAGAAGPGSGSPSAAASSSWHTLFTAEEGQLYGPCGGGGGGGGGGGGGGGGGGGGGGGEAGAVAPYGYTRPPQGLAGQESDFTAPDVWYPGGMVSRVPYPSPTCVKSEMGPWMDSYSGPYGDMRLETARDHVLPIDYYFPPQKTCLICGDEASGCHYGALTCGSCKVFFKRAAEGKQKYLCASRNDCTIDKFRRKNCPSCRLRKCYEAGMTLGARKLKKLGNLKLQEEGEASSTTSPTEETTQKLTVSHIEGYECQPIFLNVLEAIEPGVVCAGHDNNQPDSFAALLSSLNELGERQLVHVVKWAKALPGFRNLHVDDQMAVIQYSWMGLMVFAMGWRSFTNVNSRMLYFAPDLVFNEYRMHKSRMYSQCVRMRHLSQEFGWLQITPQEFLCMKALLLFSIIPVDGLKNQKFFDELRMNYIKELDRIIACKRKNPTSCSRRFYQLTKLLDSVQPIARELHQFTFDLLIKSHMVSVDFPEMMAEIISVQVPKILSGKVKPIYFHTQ
Sequence of Estrogen receptor beta (Homo sapiens) (Q92731 whole entry, looked up): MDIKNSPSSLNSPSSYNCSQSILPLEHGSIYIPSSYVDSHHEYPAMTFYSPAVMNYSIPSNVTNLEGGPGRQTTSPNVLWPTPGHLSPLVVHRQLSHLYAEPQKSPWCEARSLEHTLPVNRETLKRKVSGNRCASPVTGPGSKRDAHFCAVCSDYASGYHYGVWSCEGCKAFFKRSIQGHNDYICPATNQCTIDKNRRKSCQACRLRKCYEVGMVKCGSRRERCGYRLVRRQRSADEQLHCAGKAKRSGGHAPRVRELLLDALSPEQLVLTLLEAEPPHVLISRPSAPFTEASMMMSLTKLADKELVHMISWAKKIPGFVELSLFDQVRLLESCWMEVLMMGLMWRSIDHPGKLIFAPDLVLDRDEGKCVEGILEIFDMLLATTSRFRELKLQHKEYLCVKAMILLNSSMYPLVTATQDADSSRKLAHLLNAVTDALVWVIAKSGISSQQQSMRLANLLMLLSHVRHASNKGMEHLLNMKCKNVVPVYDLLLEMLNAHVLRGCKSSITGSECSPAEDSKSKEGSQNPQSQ
Sequence of Thyrotropin receptor (Homo sapiens) (P16473 whole entry, looked up): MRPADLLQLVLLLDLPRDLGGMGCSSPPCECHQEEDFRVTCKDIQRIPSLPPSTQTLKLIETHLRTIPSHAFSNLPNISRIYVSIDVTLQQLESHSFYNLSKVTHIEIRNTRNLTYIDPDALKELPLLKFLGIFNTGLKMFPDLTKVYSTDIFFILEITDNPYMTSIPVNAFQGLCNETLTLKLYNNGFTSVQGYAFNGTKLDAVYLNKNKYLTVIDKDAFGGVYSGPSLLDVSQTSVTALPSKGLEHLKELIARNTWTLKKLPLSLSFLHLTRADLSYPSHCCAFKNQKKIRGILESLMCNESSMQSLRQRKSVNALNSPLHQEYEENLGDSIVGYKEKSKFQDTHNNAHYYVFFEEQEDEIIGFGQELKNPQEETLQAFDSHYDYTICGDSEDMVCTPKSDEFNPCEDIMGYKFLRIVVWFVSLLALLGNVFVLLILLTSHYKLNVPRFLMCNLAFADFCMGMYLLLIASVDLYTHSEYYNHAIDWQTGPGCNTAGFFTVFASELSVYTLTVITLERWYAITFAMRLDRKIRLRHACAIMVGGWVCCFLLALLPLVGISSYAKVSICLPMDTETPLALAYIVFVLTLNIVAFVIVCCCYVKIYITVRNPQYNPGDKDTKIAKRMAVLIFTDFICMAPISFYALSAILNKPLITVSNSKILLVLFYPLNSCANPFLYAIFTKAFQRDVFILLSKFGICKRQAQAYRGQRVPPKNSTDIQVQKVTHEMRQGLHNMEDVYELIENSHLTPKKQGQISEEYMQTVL

COc1ccc(S(=O)(=O)Nc2nnc(CC(C)C)s2)cc1
not listed: [8] | [9] | [10]
inactive: all other assays above

Cc1cccc(C)c1NC(=O)CN1CCCCCC1
not listed: [9] | [10]
inactive: all other assays above

Oc1ccccc1F
not listed: [10]
inactive: all other assays above

O=C(Cl)c1cccc([N+](=O)[O-])c1
not listed: [10]
inactive: all other assays above

CN1CCN(C2=Nc3ccccc3Oc3ccc(Cl)cc32)CC1
not listed: [8] | [10]
inactive: all other assays above

O=C(O)c1cccc(Cl)c1Cl
not listed: [10]
inactive: all other assays above

CO[C@@]1(NC(=O)CSCC#N)C(=O)N2C(C(=O)O)=C(CSc3nnnn3C)CS[C@@H]21
not listed: [8] | [9] | [10]
inactive: all other assays above

N#CSCC(=O)O
inactive: all assays above

O=C1CCCCCCCCCCC(=O)OCCO1
not listed: [10]
inactive: all other assays above

CC(C)CCCCCCc1ccc(OCCOCCO)cc1
inactive: all assays above

CCOC(=O)[C@H](CCc1ccccc1)N[C@@H](C)C(=O)N1Cc2cc(OC)c(OC)cc2C[C@H]1C(=O)O
not listed: [10]
inactive: all other assays above

NNS(=O)(=O)c1ccc(Oc2ccc(S(=O)(=O)NN)cc2)cc1
not listed: [9] | [10]
inactive: all other assays above

CC(C)C(=O)OCC(C)(C)C(O)C(C)C (stereo not given)
not listed: [9] | [10]
inactive: all other assays above

CNCCC(Oc1ccccc1OC)c1ccccc1 (stereo not given)
not listed: [10]
inactive: all other assays above

CO[Si](C)(C)OC
not listed: [10]
inactive: all other assays above

CCOC(=O)NCCC[Si](OCC)(OCC)OCC
not listed: [10]
inactive: all other assays above

CCCS(=O)c1ccc2nc(NC(=O)OC)[nH]c2c1 (stereo not given)
not listed: [6] | [9]
inactive: all other assays above

CC(=O)OC1C2(C)CCC(C2)C1(C)C (stereo not given)
not listed: [10]
inactive: all other assays above

CCOc1ccc(NC(N)=O)cc1
not listed: [10]
inactive: all other assays above

CCCCCCCCCC/C=C/C#N
not listed: [9] | [10]
inactive: all other assays above

CN1CCN(N)CC1
inactive: all assays above

CC(C)CC(=O)OCc1ccccc1
inactive: [1] | [2] | [3] | [4] | [5] | [6]

CN(C)Cc1ccccc1
not listed: [6]
inactive: all other assays above

Cc1ccsc1C(=CCCN1CCC[C@@H](C(=O)O)C1)c1sccc1C
inactive: all assays above

c1ccc(CN(CC2=NCCN2)c2ccccc2)cc1
not listed: [9] | [10]
inactive: all other assays above
